This note sets out measurements from PubChem BioAssay AID651871 (Sanford-Burnham Center for Chemical Genomics, 2012).

Values joined by “and” are separate entries in the source; they are usually repeats but may differ in a detail not shown here. Identical values can stand only once.

In the assay the test system is HL-1. In words: cardiomyocyte survival under oxidative or metabolic stress – cell-based, panel, H9c2 and HL-1, ATP luminescence, set 2, SAR follow-up (AID 651871).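 Also: cells exposed to stressor for 2 h before ATP readout; reference of the scale not given here.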 The settings on record: H9c2/HL-1 cardiomyocytes, H2O2 oxidative stress; with H2O2, run 2, at 79 µM (top of the series).
In the case of `COc1ccc2c(c1OC)C(=O)N1c3ccccc3C(=O)N(Cc3cccc(Cl)c3Cl)C21` (centres undefined), the activity (protection/inhibition) is -0.168% and -1.52% and -3.02%.

For `COc1ccc2nc(-c3cc(OC)c(OC)c(OC)c3)cc(C(=O)NCC(=O)Nc3ccc(C(C)=O)cc3)c2c1`, the activity (protection/inhibition) was 27.5% and 38.9%.

Turning to `COc1cc(-c2cc(C(=O)Nc3cccc(C(=O)NCc4ccccc4)c3)c3ccccc3n2)cc(OC)c1OC`, the activity (protection/inhibition) is 25%.

Turning to `CCOC(=O)c1cccc(NC(=O)CNC(=O)c2cc(-c3cc(OC)c(OC)c(OC)c3)nc3ccccc23)c1`, the activity (protection/inhibition) was 44%.
